Screening results (PubChem)
HP1b chromo inh = blocks HP1-beta chromodomain binding to methylated histone tails; AlphaScreen HP1-beta / biotin-H3K9me3 peptide binding; P83916; Potency, µM (highest dose often 114 µM), without a hit: top-dose activity change, negative = inhibition, hits mostly inhibitors; 390,000 compounds, 0.56% hits; further: potency means the concentration at half of the fitted maximal effect; nearly all actives have a fitted effect of over 70% in size
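AlphaScreen: HP1-beta (50 nM) preformed 30 min with biotin-H3(1-18)K9me3 peptide (50 nM) in PBS pH 7.4, 0.01% Tween-20. Compound added for 30 min at RT, then streptavidin donor/nickel chelate acceptor beads (10 ug/mL) for 30 min.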
Six1-Eya2 blk = inhibitors of human Six1/Eya2 interaction; Q15475+O00167; AlphaScreen GST-Six1/His-Eya2 binding, biochemical; hits give low values; activity change, % (concentration not given with the values); 360,000 compounds, 0.56% hits; AID 651725; in the data active means activity change below about -65%; inconclusive means mostly about -30% to -63%; further: on the % scale 0 is the no-effect control and ±100 the full control effect
Target sequence (O00167 whole entry, looked up): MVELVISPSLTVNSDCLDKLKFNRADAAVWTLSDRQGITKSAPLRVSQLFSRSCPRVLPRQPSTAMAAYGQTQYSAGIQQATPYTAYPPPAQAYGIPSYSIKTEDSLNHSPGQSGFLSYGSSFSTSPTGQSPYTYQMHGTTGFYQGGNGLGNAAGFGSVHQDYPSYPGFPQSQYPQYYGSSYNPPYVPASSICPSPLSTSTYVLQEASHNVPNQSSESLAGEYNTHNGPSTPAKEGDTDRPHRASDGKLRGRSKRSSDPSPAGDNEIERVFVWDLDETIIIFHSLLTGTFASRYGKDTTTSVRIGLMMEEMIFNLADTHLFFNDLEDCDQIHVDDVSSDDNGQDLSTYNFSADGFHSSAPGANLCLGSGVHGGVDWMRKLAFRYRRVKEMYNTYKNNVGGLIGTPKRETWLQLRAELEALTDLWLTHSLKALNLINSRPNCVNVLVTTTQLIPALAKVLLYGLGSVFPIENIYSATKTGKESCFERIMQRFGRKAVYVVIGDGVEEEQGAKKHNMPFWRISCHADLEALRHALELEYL
Target sequence (Q15475 whole entry, looked up): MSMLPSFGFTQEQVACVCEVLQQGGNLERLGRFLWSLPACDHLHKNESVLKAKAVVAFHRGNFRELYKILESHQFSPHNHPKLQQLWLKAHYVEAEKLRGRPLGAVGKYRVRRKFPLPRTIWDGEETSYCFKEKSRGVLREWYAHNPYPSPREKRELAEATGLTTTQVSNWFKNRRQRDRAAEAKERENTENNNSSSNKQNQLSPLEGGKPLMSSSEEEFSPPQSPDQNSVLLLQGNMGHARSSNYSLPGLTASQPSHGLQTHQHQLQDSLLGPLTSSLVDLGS
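Homogeneous AlphaScreen proximity assay pairing GST-Six1 with His-tagged Eya2 (added as 5X mix: 250 nM and 500 nM) in 50 mM Tris pH 8.0, 300 mM NaCl, 1 mM TCEP. Glutathione donor and nickel acceptor beads; 1 h, 37 °C, dark.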
G9a block = inhibitors of human histone lysine methyltransferase G9a; Q96KQ7; G9a H3K9 monomethylation, AlphaScreen, 2 h; Potency, µM (titrated, usually from 102 µM), without a hit: at the highest dose activity, negative = inhibition, hits mostly inhibitors; 350,000 compounds, 8.8% hits; further: potency means the concentration at half of the fitted maximal effect; on the % scale 0 is the no-effect control and ±100 the full control effect; nearly all actives have a fitted effect of over 75% in size
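Compounds were preincubated with 20 nM G9a for 15 min, after which biotinylated H3K9 peptide (500 nM) and SAM (20 uM) started a 2 h room-temperature reaction. Monomethylated product was quantified by antibody-based AlphaScreen chemiluminescence.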
JMJD2A Tudor inh = JMJD2A Tudor domain (human) inhibition | O75164 | AlphaScreen JMJD2A-Tudor / H3K4me3 peptide binding | Potency, µM (series often up to 114 µM), without a hit: top-dose activity change, negative = inhibition, usual class: inhibitors | 390,000 compounds, 4.4% hits; further: potency means the concentration at half of the fitted maximal effect; on the % scale 0 is the no-effect control and ±100 the full control effect; nearly all actives have a fitted effect of over 50% in size
CtBP-E1A blk = CtBP/E1A binding inhibition. AlphaScreen GST-E1A/His-CtBP binding, 1536-well; hits give low values. activity change, % (concentration not given with the values). 340,000 compounds, 0.49% hits. AID 651724; in the data active means activity change below about -65%; inconclusive means mostly about -30% to -63%; further: on the % scale 0 is the no-effect control and ±100 the full control effect
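GST-E1A and His-tagged CtBP (125 nM each as 5X stock) were preincubated with pin-transferred compound for 2 h at 37 °C in the dark, then glutathione donor and nickel acceptor beads were added for 1 h before AlphaScreen reading.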
BAZ2B block = BAZ2B (human) inhibition; AID 504333; Q9UIF8; Potency, µM (series often up to 114 µM), for the others: at the top dose activity change, negative = inhibition, hits mostly inhibitors; 360,000 compounds, 4.4% hits; AlphaScreen BAZ2B-H3K14Ac peptide displacement; further: potency means the concentration at half of the fitted maximal effect; on the % scale 0 is the no-effect control and ±100 the full control effect; nearly all actives have a fitted effect of over 60% in size
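AlphaScreen luminescence quantifies BAZ2B engagement of H3K14Ac peptide; the protein and biotinylated peptide are both at 50 nM final, buffer PBS pH 7.4 with 0.01% Tween-20, all steps at room temperature.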
Numbers without * were called inactive; ? = inconclusive; / = not tested or not shown; [ ] = dose if it differs, or a comment. Hits are enriched below; roughly 10% of the tested compounds scored in any of these assays. Unless noted, the call rests on the fitted dose curve; in most records, active means well fitted inhibition curve with a large enough effect; inconclusive means small, poorly fitted or top-dose-only effect; inactive means no such curve, though single readings can be large or run the other way.

SMILES	HP1b chromo inh	Six1-Eya2 blk	G9a block	JMJD2A Tudor inh	CtBP-E1A blk	BAZ2B block
Cc1cc(C(=O)Nc2ccc(Br)cc2)cs1	51%	8	79µM*	12%	12	56µM*
COC(=O)/C(C(C)=O)=C(/C=C/C=C/N(C)C)N(C)C	1%	-1	?	?	13	-34%
COc1ccc2c(c1)CCc1c(C(=O)NCc3cccnc3)noc1-2	23%	1	40µM*	-1%	-19	15%
COC(=O)N/N=C\c1ccc(OC(=O)c2ccco2)cc1	38%	-10	11%[59 µM]	-1%	4	-9%
Cc1cccc(C(=O)NCC(=O)NC(C)c2ccc(-n3ccnc3)cc2)c1 (configuration not stated)	21%	8	2%	-14%	-1	-19%
O=C(COc1ccc(Cl)cc1)Nc1nnc(-c2ccco2)o1	26%	-15	-29%	28µM*	-11	22µM*
COc1ccc(-n2nc(C(=O)N3CCN(c4ccccc4OC)CC3)c3c4ccccc4n(C)c3c2=O)cc1Cl	62%	/	31%[59 µM]	-10%	/	/
O=C(Cc1ccccc1F)Nc1cccc2cccnc12	42%	19	33%[59 µM]	11%	0	10%
COC(=O)CC1=NN(c2ccccc2)C(=O)/C1=C\c1ccc(OC)cc1	-10%	1	20µM*	-30%	-1	?
Cc1ccc(N2CN=c3s/c(=C\c4cccnc4)c(=O)n3C2)cc1	40%	-2	8%	-9%	-2	-5%
Cc1cccc2c1c1ccc3c(c1n2C)C(=O)C=CC3=O	6.3µM*	-13	2µM*	25µM*	/	5µM*
CC(C)C(=O)N1CCC(n2nccc2NC(=O)CCc2ccccc2)CC1	9%	6	2%	25µM*	-6	-2%[57.1 µM]
Cc1c(P(=O)(c2ccccc2)c2ccccc2)c2ccccc2n1C	/	/	/	22µM*	/	/
Cc1nc(SCC(=O)Nc2cc(C(N)=O)cc(C(N)=O)c2)c2c(C)c(C)sc2n1	50%	24	45µM*	?	288	?
Cn1c(SCC(=O)Nc2nncs2)nnc1C1CC1	-34%	-17	/	56µM*	-9	50µM*
O=S(=O)(c1cccc2cnccc12)N1CCCNCC1	5%	-1	?	89µM*	4	4%
Cc1ccc(Cn2c(SCCN3CCCCC3)nc3c2c(=O)[nH]c(=O)n3C)cc1	-29%	3	25µM*	-22%	4	2%
Cc1ccccc1OCC(=O)N/N=C/c1cccc2cccnc12	14%	-76*	/	50µM*	-13	40µM*
C[C@]12CCC(=O)C=C1CCC1C2C(=O)C[C@]2(C)C1CC[C@]2(O)C(=O)CO (some centres not stated)	/	/	34%[59 µM]	/	/	/
CCCc1[nH]n(-c2ccc([N+](=O)[O-])cc2)c(=O)c1C=NCCCn1ccnc1	-12%	-20	16%[12.7 µM]	-26%	-12	50µM*
Brc1ccc2c(c1)OCCOCCOc1cc(Br)ccc1OCCOCCOCCO2	61%	-7	19%[59 µM]	3%	5	-1%
Cc1c(C(=O)N(Cc2ccc(N(C)C)cc2)Cc2ccco2)oc2cc(Br)ccc12	?	/	?	18µM*	/	?
COc1cccc(N2CCN(C(=O)CN3CCSc4ccc(S(=O)(=O)N(C)C)cc43)CC2)c1	6%[57 µM]	/	2%[59 µM]	-29%	/	-27%
Cc1ccccc1Cn1c(C)c(CNCc2ccccc2)c(C(=O)O)c1C	1%	/	10%[59 µM]	-21%	/	-16%
CCOC(=O)/C(=C/c1ccc(OC(=O)c2ccncc2)cc1)C(C)=O	24%	-4	22µM*	-10%	0	2%
SMILES	HP1b chromo inh	Six1-Eya2 blk	G9a block	JMJD2A Tudor inh	CtBP-E1A blk	BAZ2B block
O=C(Nc1ncccc1O)c1cccc(S(=O)(=O)N2CCN(c3ccc(F)cc3)CC2)c1	7%	-13	79µM*	-32%	-1	-17%
Nc1nc(CN2CCN(Cc3ccc4c(c3)OCO4)CC2)nc(Nc2ccccc2)n1	7%	-5	18%[12.7 µM]	?	-11	?
C=CCN1CCN(C(=O)c2ccc(-c3ccccc3)cc2)CC1	12%	3	/	-25%	-5	-11%
Cc1ccc(NC(=O)c2ccc(CNS(=O)(=O)c3ccc4c(c3)C(C)(C)C(=O)N4C)cc2)cc1C	24%	/	-7%[59 µM]	-6%	/	-14%
CN(CC1CCOCC1)C(=O)CC1C(=O)NCCN1CC(c1ccccc1)c1ccccc1 (configuration not stated)	17%	3	89µM*	-12%	0	-10%
Cc1ccc(N2CC(NC(=O)Cc3ccc(F)cc3)CC2=O)cc1C (configuration not stated)	-6%	/	5%[59 µM]	-15%	/	2%
NC(=O)c1ccc(N=C2C(=O)Nc3ccc([N+](=O)[O-])cc32)cc1	12%	-9	/	-16%	/	-24%
CC1CN(C(=O)c2ccc(C(=O)c3ccccc3)cc2)CC(C)O1 (configuration not stated)	30%	3	0%[59 µM]	-13%	6	4%
CCOc1cc(N2CCOCC2)c(OCC)cc1NC(=O)COC(=O)C1CCCN1S(=O)(=O)c1ccccc1F (configuration not stated)	3%	-13	19%[12.7 µM]	-34%	/	-38%
CN1CCN(CCC(=O)N/N=C/c2cc([N+](=O)[O-])ccc2O)CC1	22%	-87*	?	?	-77*	0%
CSC1=NC(=O)/C(=C/c2ccc(SC)cc2)S1	19%	-1	-27%	-21%	-2	-15%
Cc1cc(Nc2cccc(Cl)c2C)n2ncnc2n1	34%	0	8%	-9%	0	-3%
Cc1oc(-c2ccc(F)cc2)nc1CN(Cc1ccccn1)CC1CCCO1 (configuration not stated)	?	-16	1%	20µM*	2	-14%
Cc1cc(NC(=O)CS(=O)(=O)c2cn(Cc3cccc(F)c3)c3ccccc23)no1	5%	4	14µM*	-29%	-7	-35%
N#Cc1ccc[n+](CC(=O)c2ccc(NC(=O)c3ccccc3)cc2)c1	46%	4	45µM*	1%	-1	0%
COCCN(CC(=O)Nc1ccccc1C(F)(F)F)C(=O)/C=C/c1cc(Cl)c2c(c1)OCO2	28%	0	6%[12.7 µM]	-22%	/	-3%
